# Laboratory results published in PubChem BioAssay (NCI).
# Compounds without any hit were thinned out: in the full panel of roughly 79,000, 15% have a hit. Unmarked numbers belong to inactive results. Activity calls are given as the source filed them. Rule as the data show it: active = growth inhibition above about 70%; inactive = the rest.
# Columns and labels:
# [1] = NCI Yeast Anticancer Drug Screen. Data for the rad50 strain (AID 155);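 also: 0% = growth of vehicle-only cultures of the same strain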; conditions: S. cerevisiae rad50 strain growth inhibition; at 50.0 µM; stronger effect = higher value
# In short: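 Readout: growth inhibition relative to vehicle-treated cultures. Compound exposure was carried out in a genetically defined yeast strain deficient in DNA damage repair.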
# [2] = NCI Yeast Anticancer Drug Screen. Data for the mec2-1 strain (AID 157); conditions: S. cerevisiae mec2-1 strain, at 50.0 µM, stronger effect = higher value
# In short: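 Growth inhibition is read against vehicle-treated controls after compound exposure of the mec2-1 yeast strain, which is defective in DNA damage repair or cell cycle control.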
# [3] = NCI Yeast Anticancer Drug Screen. Data for the sgs1 mgt1 strain (AID 161);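 also: 0% = growth of cultures given vehicle only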; conditions: S. cerevisiae sgs1 mgt1 strain, at 50.0 µM, stronger effect = higher value
# In short: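 Compounds are added to genetically altered yeast, and growth is compared with cultures given vehicle alone to give percent inhibition.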
# [4] = NCI Yeast Anticancer Drug Screen. Data for the cln2 rad14 strain (AID 165);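 also: 0% = growth equal to vehicle treated cultures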; conditions: S. cerevisiae cln2 rad14 strain, at 50.0 µM, stronger effect = higher value
# In short: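 Growth inhibition, relative to vehicle-treated controls, is the read-out. The test organism is a yeast strain with defined genetic alterations, cln2 rad14.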
# [5] = NCI Yeast Anticancer Drug Screen. Data for the bub3 strain (AID 167); conditions: S. cerevisiae bub3 mutant strain, at 50.0 µM, stronger effect = higher value
# In short: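 Readout: yeast growth inhibition, expressed relative to vehicle-only wells. The test organism is a mutant strain from a panel with lesions in DNA repair or checkpoint genes.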
# [6] = NCI Yeast Anticancer Drug Screen. Data for the mlh1 rad18 strain (AID 175); conditions: S. cerevisiae mlh1 rad18 strain growth inhibition; at 50.0 µM; stronger effect = higher value
# In short: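 Cells of a genetically altered yeast strain, deficient in DNA damage repair, were treated with compound. Their growth was then compared with that of vehicle-treated cultures to give inhibition.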
Structure (SMILES),growth inhibition [1],growth inhibition [2],growth inhibition [3],growth inhibition [4],growth inhibition [5],growth inhibition [6]
O=C(Cl)OC1CS(=O)(=O)CC1O (centres undefined),-6.6%,1%,-2.5%,-34.6%,4.45%,0.25%
[C-]#[O+].[Cl][Ru]([Cl])([Cl])([Cl])[Cl],-7.05%,-8.95%,35%,-6.75%,11.3%,1.9%
COC(=O)C1C(O)CC2CCC1[N+]2(C)C (centres undefined),3.3%,5.8%,12.4%,2.05%,36.9%,-6.8%
CC(Cl)CNC1c2ccccc2CC1O (centres undefined),-4.4%,-7.8%,-1.45%,-18.6%,-6.4%,5.45%
N=C(N)n1cc(/C=N/N=C(N)N)cn1,-4.4%,-4.35%,-0.15%,0.1%,-8.3%,5.8%
ClC12OOC(c3ccccc3)(O1)C(c1ccccc1)c1ccccc12 (centres undefined),14.2%,24.1%,34.9%,51.9%,10.8%,44.5%
CCCCOP(O)(=S)OCCCC.[Y],-20.9%,2.95%,4.2%,25.4%,-8.6%,-2.75%
CC[C@@H](C)C(=O)O[C@H]1[C@H](O)[C@H]2[C@@H](CN3C[C@@H](C)CC[C@H]3[C@@]2(C)O)[C@@H]2C[C@]34O[C@]5(O)[C@@H](OC(=O)[C@@](C)(O)CC)CC[C@@]3(C)[C@@H]5[C@@H](OC(C)=O)[C@@H](OC(C)=O)[C@H]4[C@@]21O,11.8%,-15.3%,0.75%,-4.3%,8.75%,7.35%
C[C@@H]1C[C@@H](O)[C@]2(O)O[C@@H]3C[C@@]4(C=O)[C@@H](CC[C@@H]5[C@@H]4CC[C@]4(C)[C@@H](C6=CC(=O)OC6)CC[C@]54O)C[C@H]3O[C@@H]2O1,-7.25%,-16.6%,27.4%,-4.55%,-15.2%,-96.5%
C/C=C/C(=O)[O-].N.N.N.N.N.[Co+3].[O-][Cl+3]([O-])([O-])[O-],-10.4%,-5.85%,-7.6%,9.35%,-12.8%,-36.1%
CC1CCNC(C)C1 (centres undefined),35.3%,-10.4%,-13.8%,-62.9%,17.9%,8.6%
O=C1NC(=S)NC(=O)C1=Cc1ccccc1O,-2.15%,-16.9%,-12.3%,-32.4%,-1.45%,-31.2%
CC1(C)CN1C1=C(F)C(=O)C(N2CC2(C)C)=C(F)C1=O,36.5%,68.2%,50.5%,8.45%,47.3%,74.3% (active)
COc1ccc2[nH]c3c(c2c1)CCNC3C (centres undefined),2.3%,-12.6%,2.6%,-52.1%,5.4%,-17.3%
CC1N=C(c2ccccc2)C2(c3ccccc3)C(C)N12 (centres undefined),-7%,6.8%,-7.7%,-29.2%,-10.3%,5.85%
Cc1ccccc1.[C-]#[O+].[C-]#[O+].[C-]#[O+].[W],-11.5%,-1.2%,2%,28.2%,24.9%,-8.05%
O=P(OCCCCCl)(OCCCCCl)C(Cl)Cl,-6.4%,-11.6%,0.65%,5.8%,4.5%,6.5%
C#CCOC(N)=O,1.05%,-15.1%,-7.65%,-18.6%,-14.8%,-17.6%
CC(=O)Nc1cc([As](C)(=O)O)ccc1O,-10.3%,1.75%,1.95%,-41.5%,-9.65%,-1.85%
